According to PubChem BioAssay (NCATS):
Results filed as inconclusive are left out. Active and inactive are the calls of the source. Unless noted, calls come from the whole dose curve.

What was measured:
[1] = qHTS for Inhibitors of the Functional Ribonucleoprotein Complex (vRNP) of Lassa (LASV) Arenavirus: LASV Primary Screen - GLuc reporter signal (AID 1347082; calls by dose curve; tested in HEK293 reporter line; note: nearly all actives have a fitted effect of over 60% in size; note: potency is the fitted concentration of half-maximal effect)
[2] = qHTS for Inhibitors of the Functional Ribonucleoprotein Complex (vRNP) of Lassa (LASV) Arenavirus: Viability assay - alamar blue signal for LASV Primary Screen (AID 1347083; calls by dose curve; tested in HEK293 reporter line; note: nearly all actives have a fitted effect of over 80% in size; note: potency is the fitted concentration of half-maximal effect)
[3] = qHTS for Inhibitors of the Functional Ribonucleoprotein Complex (vRNP) of Lymphocytic Choriomeningitis Arenaviruses (LCMV): Viability assay - alamar blue signal for LCMV Primary Screen (AID 1347085; calls by dose curve; tested in HEK293 reporter line; note: nearly all actives have a fitted effect of over 80% in size; note: potency is the fitted concentration of half-maximal effect)
[4] = molecular target: Nucleoprotein (Lymphocytic choriomeningitis virus (strain Armstrong)) (UniProt P09992); experiment: qHTS for Inhibitors of the Functional Ribonucleoprotein Complex (vRNP) of Lymphocytic Choriomeningitis Arenaviruses (LCMV): LCMV Primary Screen - GLuc reporter signal (AID 1347086); note: nearly all actives have a fitted effect of over 70% in size; note: potency is the fitted concentration of half-maximal effect
Chain of Nucleoprotein (Lymphocytic choriomeningitis virus (strain Armstrong)) (P09992 whole entry, looked up): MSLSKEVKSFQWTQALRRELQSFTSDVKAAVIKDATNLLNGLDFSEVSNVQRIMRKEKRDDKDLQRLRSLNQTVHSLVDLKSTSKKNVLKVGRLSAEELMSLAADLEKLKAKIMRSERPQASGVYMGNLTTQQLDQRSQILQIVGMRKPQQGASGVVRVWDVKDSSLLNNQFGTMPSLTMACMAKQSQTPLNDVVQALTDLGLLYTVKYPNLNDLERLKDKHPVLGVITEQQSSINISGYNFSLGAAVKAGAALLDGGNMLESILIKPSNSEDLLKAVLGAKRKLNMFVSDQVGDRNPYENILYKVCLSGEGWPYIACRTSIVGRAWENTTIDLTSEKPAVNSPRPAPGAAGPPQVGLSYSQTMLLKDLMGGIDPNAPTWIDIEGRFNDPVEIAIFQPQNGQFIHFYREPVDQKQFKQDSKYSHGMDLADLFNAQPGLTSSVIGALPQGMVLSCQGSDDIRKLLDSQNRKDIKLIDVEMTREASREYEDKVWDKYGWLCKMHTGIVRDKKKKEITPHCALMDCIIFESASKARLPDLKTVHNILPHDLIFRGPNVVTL

[5] = Cytotoxicity counterscreen for inhibitors of SARS-CoV-2 cell entry (AID 1645845); note: nearly all actives have a fitted effect of over 50% in size
Summary of the method: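 Counterscreen run in the same HEK293-ACE2 line as the pseudotyped-particle entry assay, without particles. Viability after 48 h at 37 C was read as ATP luminescence, scaled between cell-containing and cell-free wells.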

[6] = Primary qHTS to identify inhibitors of SARS-CoV-2 cell entry (AID 1645846); conditions: activity change, negative = inhibition: at 57.1 µM (top of the series) unless noted; note: nearly all actives have a fitted effect of over 45% in size; note: potency is the fitted concentration of half-maximal effect
Summary of the method: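 HEK293-ACE2 (Expi293F, stable hACE2), 1500 cells/well, o/n 37C; cpd 23 nL pin, 1 h; MLV-PP w/ SARS-CoV-2-S (Wuhan-Hu-1, Δ19 C-term); 48 h 37C; Bright-Glo luminescence; normalized vs S-PP and bald PP.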

[7] = VSVG counterscreen qHTS to identify inhibitors of SARS-CoV-2 cell entry (AID 1645847); note: potency is the fitted concentration of half-maximal effect; nearly all actives have a fitted effect of over 65% in size
Summary of the method: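 Expi293F/hACE2 cells, overnight plating; cpd 1 h, 37C/5% CO2; + VSV-G PP (MLV pseudotyping), 48 h; supernatant removed, Bright-Glo luciferase read. Norm: VSV-G PP and bald PP wells.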

[8] = molecular target: Alpha-galactosidase (Coffea arabica) (UniProt Q42656); experiment: Counterscreen for Glucocerebrosidase Inhibitors: qHTS Assay for Coffee Bean alpha-Galactosidase at pH 4.5 (AID 957; active = well fitted curve in the direction sought with a large enough effect; an effect the other way counts as inactive or inconclusive)
Chain of Alpha-galactosidase (Coffea arabica) (Q42656 whole entry, looked up): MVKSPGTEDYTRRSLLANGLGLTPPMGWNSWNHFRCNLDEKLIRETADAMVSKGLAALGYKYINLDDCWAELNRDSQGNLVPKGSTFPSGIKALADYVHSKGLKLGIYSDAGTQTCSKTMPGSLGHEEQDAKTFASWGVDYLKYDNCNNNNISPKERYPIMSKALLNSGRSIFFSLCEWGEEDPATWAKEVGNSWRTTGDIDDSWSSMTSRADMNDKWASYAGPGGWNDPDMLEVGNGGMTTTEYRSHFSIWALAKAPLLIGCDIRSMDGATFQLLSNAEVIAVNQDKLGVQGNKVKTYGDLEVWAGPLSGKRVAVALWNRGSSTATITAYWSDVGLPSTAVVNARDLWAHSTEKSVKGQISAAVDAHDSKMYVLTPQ
Summary of the method: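 Fluorogenic qHTS at pH 4.5 (citrate buffer with Tween-20): 2 nM enzyme, 80 uM 4-MU-alpha-galactoside substrate, compound titrated 0.7 nM to 77 uM, 20 min room temperature. Glycine/NaOH stop; 4-MU read Ex 365/Em 440; Hill-equation AC50 against no-enzyme and enzyme controls.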

[9] = molecular target: Alpha-galactosidase (Coffea arabica) (UniProt Q42656); experiment: Counterscreen for Glucocerebrosidase Inhibitors: qHTS Assay for Coffee Bean alpha-Galactosidase at pH 5.9 (AID 998; active = well fitted curve in the direction sought with a large enough effect; an effect the other way counts as inactive or inconclusive)
Summary of the method: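 Enzyme 2 nM + cpd (0.7 nM–77 uM titration) + 4-MU-alpha-Gal 80 uM, pH 5.9 citrate/Tween-20, RT 20 min, NaOH/glycine stop pH 10, fluor 365/440. Normalized to no-enzyme and full-activity controls; Hill-fit AC50.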

[10] = Validation screen for inhibitors of Lassa infection (AID 463096)
[11] = Inducers of the Endoplasmic Reticulum Stress Response (ERSR) in human glioma: Validation (AID 504836; active = well fitted curve in the direction sought with a large enough effect; an effect the other way counts as inactive or inconclusive)
Summary of the method: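 Stably transfected U87-MG glioma cells carrying a GRP78-based luciferase sensor; 16 h compound incubation. Luminescence end-point read 10 min after Bright-Glo addition at room temperature.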

[12] = molecular target: Cytochrome P450 2C9 (Homo sapiens) (UniProt P11712); experiment: qHTS Assay for Inhibitors and Substrates of Cytochrome P450 2C9 (AID 883; active = well fitted curve in the direction sought with a large enough effect; an effect the other way counts as inactive or inconclusive; note: potency is the fitted concentration of half-maximal effect; nearly all actives have a fitted effect of over 60% in size)
Chain of Cytochrome P450 2C9 (Homo sapiens) (P11712 whole entry, looked up): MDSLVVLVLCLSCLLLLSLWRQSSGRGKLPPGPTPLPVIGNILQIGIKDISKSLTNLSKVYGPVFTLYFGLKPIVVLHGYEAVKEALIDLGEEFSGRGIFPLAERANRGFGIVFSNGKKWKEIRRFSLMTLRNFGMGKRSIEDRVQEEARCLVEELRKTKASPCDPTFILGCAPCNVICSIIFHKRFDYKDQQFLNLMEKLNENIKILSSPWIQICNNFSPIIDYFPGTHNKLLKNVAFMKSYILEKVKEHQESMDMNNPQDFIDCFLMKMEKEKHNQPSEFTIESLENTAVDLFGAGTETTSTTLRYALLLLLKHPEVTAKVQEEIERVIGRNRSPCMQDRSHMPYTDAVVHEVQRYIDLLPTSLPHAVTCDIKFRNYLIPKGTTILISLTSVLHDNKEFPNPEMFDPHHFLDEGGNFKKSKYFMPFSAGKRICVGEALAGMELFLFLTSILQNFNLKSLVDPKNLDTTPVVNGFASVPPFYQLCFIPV
Summary of the method: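 Human CYP2C9 (10nM) with Luciferin-H at 100uM (its KM) in 25mM KPO4; compound preincubated 10 min at 37C, then NADPH regeneration for 60 min at 37C. Luciferin read by luminescence after detection reagent; normalized to 57uM sulphaphenazole as full inhibition.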

[13] = molecular target: Cytochrome P450 3A4 (Homo sapiens) (UniProt P08684); experiment: qHTS Assay for Activators of Cytochrome P450 3A4 (AID 885; active = well fitted curve in the direction sought with a large enough effect; an effect the other way counts as inactive or inconclusive; note: nearly all actives have a fitted effect of over 65% in size)
Chain of Cytochrome P450 3A4 (Homo sapiens) (P08684 whole entry, looked up): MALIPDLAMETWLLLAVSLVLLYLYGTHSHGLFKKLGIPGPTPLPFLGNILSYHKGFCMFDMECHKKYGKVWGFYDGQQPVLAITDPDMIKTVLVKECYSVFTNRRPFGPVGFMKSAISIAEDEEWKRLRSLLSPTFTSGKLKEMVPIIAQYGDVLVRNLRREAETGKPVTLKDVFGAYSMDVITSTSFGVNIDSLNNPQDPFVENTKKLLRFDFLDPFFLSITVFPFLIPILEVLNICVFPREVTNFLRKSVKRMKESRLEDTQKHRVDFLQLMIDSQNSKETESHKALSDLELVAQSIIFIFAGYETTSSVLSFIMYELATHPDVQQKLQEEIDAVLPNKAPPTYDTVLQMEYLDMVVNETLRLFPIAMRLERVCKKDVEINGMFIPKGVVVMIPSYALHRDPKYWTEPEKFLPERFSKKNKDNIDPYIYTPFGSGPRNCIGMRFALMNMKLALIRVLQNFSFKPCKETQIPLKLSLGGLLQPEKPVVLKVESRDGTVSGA
Summary of the method: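 CYP3A4 activity: Luciferin-PPXE O-dealkylation, 25uM substrate, 200mM KPO4, RT throughout. Read-out is luciferase luminescence; higher values reflect activation.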

CC(C)Nc1cc(C(F)(F)F)cc2nc(NC(=O)c3cccnc3)nn12
inactive: Potency [1] | Potency [2] | Potency [3] | Potency [4] | Potency [5]
-4.48%: activity change, negative = inhibition [6]

CC(C)c1cnn2c(NCc3ccccc3)cc(N[C@@H](CO)[C@H](O)CO)nc12
-93.9%: activity change, negative = inhibition [6]
active: Potency [1] 2430 nM | Potency [2] 485 nM | Potency [3] 685 nM | Potency [4] 1720 nM | Potency [7] 482 nM
inactive: Potency [5]

CC(C)c1nn(-c2c(Cl)cccc2Cl)c2nc(Cc3ccc(OCCO)cc3)[nH]c(=O)c12
active: Potency [1] 172 nM | Potency [2] 217 nM | Potency [3] 153 nM | Potency [4] 243 nM | Potency [7] 54.1 nM
inactive: Potency [5]
-95.3%: activity change, negative = inhibition [6]

C#CCN(C)CC1=Cc2ccccc2Oc2ccccc21
1.65%: activity change, negative = inhibition [6]
inactive: Potency [1] | Potency [2] | Potency [3] | Potency [4] | Potency [5]

C[C@H](Cc1ccc(O)c(O)c1)[C@@H](C)Cc1ccc(O)c(O)c1
-10.6%: activity change, negative = inhibition [6]
inactive: outcome [8] | outcome [9] | Potency [10] | outcome [11] | Potency [1] | Potency [2] | Potency [3] | Potency [4] | Potency [5]

CCCc1c(OCCCOc2ccc(OCC(=O)O)cc2)ccc(C(C)=O)c1O
inactive: outcome [8] | outcome [9] | Potency [10] | outcome [11] | Potency [1] | Potency [2] | Potency [3] | Potency [4] | Potency [5]
-13.9%: activity change, negative = inhibition [6]

C[C@]12CCC3c4ccc(O)cc4CCC3C1CCC2=O (stereo partly drawn)
inactive: Potency [1] | Potency [2] | Potency [3] | Potency [4] | Potency [5] | Potency [6]

N#CC1(c2cccc(C(=O)Nc3cc(Oc4ccc5nc(NC(=O)C6CC6)sc5n4)ccc3F)c2Cl)CC1
active: Potency [7] 304 nM
inactive: Potency [1] | Potency [2] | Potency [3] | Potency [4] | Potency [5]
-79.3%: activity change, negative = inhibition [6]

CC(C)C[C@@H](N)[C@H](O)C(=O)N[C@H](C(=O)N[C@H](C(=O)N[C@@H](CC(=O)O)C(=O)O)C(C)C)C(C)C
inactive: Potency [1] | Potency [2] | Potency [3] | Potency [4] | Potency [5]
-14%: activity change, negative = inhibition [6]

CCN1/C(=C/C(C)=O)Sc2ccc(OC)cc21
inactive: outcome [8] | outcome [9] | Potency [10] | outcome [11] | Potency [1] | Potency [2] | Potency [3] | Potency [4] | Potency [5]
-1.33%: activity change, negative = inhibition [6]

CC(C)[C@H](CO)Nc1nc(Nc2cccc(Cl)c2)c2ncn(C(C)C)c2n1
active: Potency [12] 7940 nM | Potency [6] 7940 nM | Potency [7] 8570 nM
inactive: Potency [13] | Potency [1] | Potency [2] | Potency [3] | Potency [4]
